From PubChem BioAssay AID896 (National Center for Advancing Translational Sciences (NCATS), 2007)
This is one part of the list. Results filed as inconclusive are left out.

experiment: Confirmation Concentration-Response Assay for Allosteric/Competitive Inhibitors of Caspase-1; settings: purified caspase-1, fluorogenic substrate cleavage; compound fluorescence baseline read; at 57.5 µM
Description: NIH Molecular Libraries Screening Centers Network [MLSCN]
NIH Chemical Genomics Center [NCGC]
PI Name: Dr. James Wells,
Dr. Enrique Perez-Paya, Dr.Janice Williams, Dr. Dennis Wolan, a person
The caspases (Cysteine Aspartyl Protease) comprise a related family of 14 dimeric proteases that are critical mediators of apoptosis (programmed cell death) and inflammation. The caspases represent an important class of drug targets for stroke, ischemia, cancer and inflammatory diseases. […] One goal of this project was to identify compounds that act as allosteric inhibitors via stabilizing the procaspase form of the enzyme. […]
The biochemical assay was configured using purified caspase 1 at a high enzyme concentration to promote formation of the homodimers and thus facilitate the identification of allosteric inhibitors. […] After initiation of the assay with substrate the plates were rapidly read using an automated robotic system (Kalypsys, Inc.) to maintain consistent timing. […] Product formation was also measured after 1 hour. […]
Caspase 1 was prepared in buffer (50 mM HEPES pH 7.5, 50 mM KCl, 200 mM NaCl, 10 mM DTT, 0.1% CHAPS) at a concentration of 66.6 nM and 3 uL was dispensed to all wells using black solid Kalypsys 1536-well plates. […] The plates were then exposed using 405 nm excitation/520 nm emission filters for 4 sec and read at 20 sec intervals for 3 min. […]

Row | Compound | baseline fluorescence [%]
1 | Cc1nc2c(C(=O)NCc3ccc4c(c3)OCO4)c[nH]n2c(=O)c1Cc1ccccc1F | -1.24
